Drawing on PubChem BioAssay AID1857 (The Scripps Research Institute Molecular Screening Center, 2009), this text covers inhibition for 52 compounds.

Structures are written as SMILES. About 290 (22%) of roughly 1,300 compounds were called active. Not all results are given here. Unmarked numbers belong to inactive results.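 How the source made its calls: active means inhibition above the mean of all tested compounds plus 3 SD (cut at about 19% in these data); inactive means the rest.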

This assay concerns VIM-2 metallo-beta-lactamase (Pseudomonas aeruginosa). The experiment in a line: VIM-2 inhibitors in FRET format, confirmation, artefact control for selective VIM-2 inhibitor project, biochemical, epi-absorbance artifact exclusion (AID 1857).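 Further: 0% = VIM-2 plus DMSO and 100% = no enzyme wells.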 The conditions noted are these: purified VIM-2, CCF2 FRET substrate hydrolysis; at 5.6 µM; active compounds read high.
Turning to `C=CCn1c(-c2ccccc2OCC)n[nH]c1=S`, the inhibition (commonly the change of the read-out against control, counted positive when it falls) is 40.4% (active). The value for `Cc1ccc2nc(C)c3c(c2c1)N(c1ccccc1)CC3` was -1.46%; that for `O=C(COc1cc2oc(=O)c3c(c2cc1Cl)CCC3)NCCCN1CCOCC1` was -0.64%; that for `CCN1CCCC1CNC(=O)c1cc2c(=O)n(C)c3ccccc3c2n1C` (configuration not stated) was -2.42%.

For the compound `Cc1ccc(Cl)cc1-c1ccc(/C=N/n2cnnc2)o1`, the inhibition was -0.56%. The value for `CCc1cc(=O)oc2cc(C)cc(OCC(=O)N3CCC[C@@H]3C(=O)O)c12` was 32.9% (active); that for `Cc1cc(NCc2ccco2)n2c(nc3ccccc32)c1C#N` was -12.9%. Turning to `CCC1CCCCN1CCCNC(=O)c1cc2c(Cl)nc3ccccc3c2s1` (configuration not stated), the inhibition was 3.62%. To `O=C(NCCCN1CCOCC1)c1cnn2c(-c3ccccc3)cc(-c3ccccc3)nc12` belongs -2.83%; to `CC(NS(=O)(=O)c1ccccc1)c1n[nH]c(=S)n1-c1ccccc1` (configuration not stated), 38.4% (active); to `Cc1nc2ccccc2c2oc(C(=O)NCCCN3CCC(C)CC3)cc12`, 1.71%. To `Cc1cc([N+](=O)[O-])c(-c2ccc(/C=N/n3cnnc3)o2)cc1Cl` belongs -0.73%; to `CCOc1cc(/C=C2\SC(N3CCCCC3)=NC2=O)ccc1O`, 1.41%; to `Nc1cccc2c1C(=O)N(Cc1nnc(-c3ccccc3Br)o1)C2=O`, 29.6% (active). To `Fc1ccc(-c2ccc(CNCc3ccccn3)o2)cc1Cl` belongs -13.3%; to `Cn1c(-c2sccc2OCc2cccc(C(F)(F)F)c2)n[nH]c1=S`, 58.2% (active); to `Cc1cccn2c(=O)c(C=O)c(Nc3ccc(S(N)(=O)=O)cc3)nc12`, 2.01%. Turning to `CN(C)CCNc1ccc(-c2n[nH]c(=O)c3ccccc23)cc1[N+](=O)[O-]`, the inhibition was -1.97%. The value for `O=C1Nc2cc(C(=O)N3CCC(N4CCCCC4)CC3)ccc2S/C1=C\c1ccccc1` was 53.6% (active); that for `CC(C)(C)CC(=O)Nc1nnc(SCC(=O)NCc2cccs2)s1` was 45.5% (active); that for `CCOc1cc(/C=C2\SC(N3CCCC(C)C3)=NC2=O)ccc1O` (configuration not stated) was -2.85%. In the case of `CCN1CCN(C(=O)Cn2nc(C)n3c(cc4c(OC)cccc43)c2=O)CC1`, the inhibition is 1.55%. The value for `Cc1cc(-c2ccc(/C=N/n3cnnc3)o2)c([N+](=O)[O-])cc1C` was -2.34%; that for `Cn1c(=O)c2c(nc(N3CCOCC3)n2CCNC2=NCCC2)n(C)c1=O` was 1.09%; that for `COc1ccc(Nc2cc(C)nc(-n3nc(C)cc3C)n2)cc1` was -53.5%. On to `NC(=O)C1CCN(C(=O)COc2ccc3c4c(c(=O)oc3c2)CCC4)CC1`, for which the inhibition is -2.54%. The value for `CC(=O)c1ccc(-c2ccc(Cn3c(C)nc4cc(N)c(C)nc43)cc2)cc1` was 42.1% (active). As to `CCN(CC)CCOc1ccc2c(c1)C(=NNC(=O)c1ccccn1)c1cc(OCCN(CC)CC)ccc1-2`, the inhibition was 2.33%. To `CNC(=O)c1ccsc1NC(=O)c1ccc(S(=O)(=O)N2CCOCC2)cc1` belongs 37.1% (active). Turning to `COC(=O)c1c(NC(=O)c2ccc(S(=O)(=O)N3CCOCC3)cc2)sc2c1CCN(C(C)C)C2`, the inhibition is 1.2%. As to `COc1ccc(Cc2nnc(NS(=O)(=O)Cc3ccccc3)s2)cc1`, the inhibition is 29.2% (active). To `CC1CCCC(C)N1CCCNC(=O)c1cc2c(=O)n(C)c3ccccc3c2n1C` (configuration not stated) belongs -7.42%. To `CCN(CC)c1ccc2cc(C(N)=O)/c(=N\NC(=O)c3ccncc3)oc2c1` belongs 11.1%; to `Nc1nnc2c(C(F)(F)F)nc3ccccc3n12`, 2.08%. The value for `CN1CCN(c2ccc(NC(=O)c3ccc4c(c3)[nH]c(=O)n4Cc3ccc(F)cc3)cc2)CC1` was -0.35%; that for `COC(=O)c1ccc(-c2noc(CN(Cc3ccccn3)CC3CCCO3)n2)cc1` (configuration not stated) was -11.9%. Consider `COc1cc(/C=N/Nc2nn3cnnc3c3ccccc23)cc(OC)c1OC`, for which the inhibition was 0.17%.

Regarding `COc1ccc(/C=N/N(C)C2=NS(=O)(=O)c3ccccc32)cc1OC`, the inhibition was -2.83%.

With `O=c1[nH]c(-c2ccccc2)c(-c2ccccc2)[nH]1`, the inhibition is -3.81%. For the compound `COc1cc(NC(=O)C2=C(C)OCCS2)c(Cl)cc1C(=O)NCCN1CCN(C)CC1`, the inhibition was 2.07%. To `Cc1cc(C)c2nc3nc(C)cc(C)c3c(N)c2c1` belongs -10.3%; to `COc1ccc(-c2nn3c(-c4ccccc4)nnc3s2)cc1OC`, 1.85%; to `CCOCCCNc1c(CC)c(C)c(C#N)c2nc3ccccc3n12`, 0.59%. The value for `O=C(NC(=S)Nc1ccccc1C(=O)O)c1ccc(-c2ccc(Br)cc2)o1` was 11.2%; that for `COc1cc(-c2nn3c(-c4cccc(C)c4)nnc3s2)cc(OC)c1OC` was 22.2% (active). With `CCN1CCN(CCNC(=O)c2ccc3c(c2)NC(=O)/C(=C\c2ccc(OC)c(OC)c2)S3)CC1`, the inhibition is 31% (active).

For `COc1nc(N=C(N)N)nc2c(C)cccc12`, the inhibition was -4.99%. Take `CCOC(=O)N1CCN(C(=O)C2CCN(c3ncnc4c3sc3cccc(F)c34)CC2)CC1`: the inhibition was 1.58%.

`COc1ccc(CCn2c(=N)c(C(=O)NCC3CCCO3)cc3c(=O)n4cccc(C)c4nc32)cc1OC` (configuration not stated): the inhibition was -3.31%.

Consider `Cn1c2ccccc2c(=O)c2c(O)cccc21`, for which the inhibition was -1.24%.

As for `CCCc1ccc(OCCNC(=O)c2ccco2)cc1`, the inhibition was -1.44%. As for `Clc1cc(-c2ccc(/C=N/n3cnnc3)o2)ccc1Br`, the inhibition is -1.55%.
